Measured values: PubChem BioAssay AID1159580 (chemical genetic matrix, 2015)
About 2,000 (36%) of roughly 5,500 compounds were called active. Inconclusive results (about 18%) are left out. Rule as the data show it: active = normalized growth mostly below about 0.91 (no sharp cut-off); inconclusive = no clear call, values can overlap the other calls; inactive = mostly above about 0.92. This is one part of the list.

Test: chemical genetic growth profiling, strain panel (AID 1159580);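 also: tested at 20 µM; growth read once vehicle control cultures reached saturation at 30 °C; 1 = growth at the plate median or of vehicle wells; lower values mean less growth of the strain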
Conditions: S. cerevisiae deletion strains, growth OD

Measured: normalized growth

CCOP(=S)(OCC)SCn1c(=O)oc2cc(Cl)ccc21
active: locus YBR009C, strain hhf1, active compounds read low 1.35 [resistant] | locus YDR137W, strain rgp1, active compounds read low 0.81
inactive: locus YAL013W, strain DEP1, active compounds read low 1 | locus YAL021C, strain ccr4, active compounds read low 0.957 | locus YAL026C, strain drs2, active compounds read low 0.972 | locus YAL030W, strain snc1, active compounds read low 0.947 | locus YBL061C, strain skt5, active compounds read low 0.949 | locus YBR021W, strain FUR4, active compounds read low 0.998 | locus YBR023C, strain chs3, active compounds read low 0.946 | locus YBR171W, strain sec66, active compounds read low 0.922 | locus YBR229C, strain ROT2, active compounds read low 0.997 | locus YBR231C, strain swc5, active compounds read low 0.956 | locus YBR279W, strain paf1, active compounds read low 0.977 | locus YCL011C, strain gbp2, active compounds read low 0.961 | locus YCL016C, strain dcc1, active compounds read low 0.955 | locus YCL029C, strain bik1, active compounds read low 0.985 | locus YCL061C, strain MRC1, active compounds read low 0.956 | locus YCL069W, strain vba3, active compounds read low 0.968 | locus YCR088W, strain abp1, active compounds read low 0.961 | locus YDL005C, strain med2, active compounds read low 0.968 | locus YDL035C, strain GPR1, active compounds read low 0.987 | locus YDL040C, strain nat1, active compounds read low 0.961 | locus YDL074C, strain BRE1, active compounds read low 0.928 | locus YDL101C, strain DUN1, active compounds read low 1.01 | locus YDL134C, strain PPH21, active compounds read low 0.991 | locus YDL185W, strain tfp1, active compounds read low 1 | locus YDL192W, strain arf1, active compounds read low 0.989 | locus YDR001C, strain nth1, active compounds read low 0.96 | locus YDR069C, strain doa4, active compounds read low 0.956 | locus YDR101C, strain arx1, active compounds read low 0.992 | locus YDR150W, strain NUM1, active compounds read low 0.995 | locus YDR159W, strain sac3, active compounds read low 0.97 | locus YDR162C, strain NBP2, active compounds read low 0.987 | locus YDR195W, strain ref2 1.04 | locus YDR297W, strain sur2, active compounds read low 0.943 | locus YDR318W, strain mcm21, active compounds read low 0.993 | locus YDR334W, strain swr1, active compounds read low 0.965 | locus YDR335W, strain msn5, active compounds read low 0.974 | locus YDR388W, active compounds read low 0.994 | locus YDR392W, strain spt3, active compounds read low 0.872 | locus YDR502C, strain sam2, active compounds read low 0.986 | locus YEL003W, strain gim4, active compounds read low 0.961 | locus YEL037C, strain rad23, active compounds read low 0.975 | locus YEL061C, strain CIN8 (second series), active compounds read low 0.96 | locus YEL061C, strain CIN8, active compounds read low 0.99 | locus YER015W, strain faa2, active compounds read low 0.967 | locus YER016W, strain bim1, active compounds read low 0.958 | locus YER110C, active compounds read low 0.993 | locus YER111C, strain swi4, active compounds read low 0.965 | locus YER155C, strain BEM2 (second series), active compounds read low 0.952 | locus YER155C, strain BEM2, active compounds read low 0.993 | locus YER167W, strain BCK2, active compounds read low 1 | locus YFR010W, strain ubp6, active compounds read low 0.979 | locus YGL078C, strain dbp3, active compounds read low 0.984 | locus YGL086W, strain mad1, active compounds read low 0.986 | locus YGL167C, strain pmr1, active compounds read low 0.921 | locus YGL173C, strain kem1, active compounds read low 0.943 | locus YGL227W, strain vid30, active compounds read low 0.963 | locus YGL240W, strain doc1, active compounds read low 0.935 | locus YGL248W, strain PDE1, active compounds read low 0.985 | locus YGL253W, strain hxk2, active compounds read low 0.961 | locus YGR078C, strain PAC10, active compounds read low 0.994 | locus YGR135W, strain pre9, active compounds read low 0.977 | locus YGR229C, strain SMI1, active compounds read low 1.01 | locus YGR252W, strain gcn5, active compounds read low 0.987 | locus YHR013C, strain ard1, active compounds read low 1.01 | locus YHR027C, strain rpn1, active compounds read low 0.959 | locus YHR030C, strain SLT2, active compounds read low 0.984 | locus YHR079C, strain IRE1 (second series), active compounds read low 0.996 | locus YHR094C, strain hxt1, active compounds read low 0.994 | locus YHR129C, strain ARP1, active compounds read low 0.986 | locus YHR142W, strain chs7, active compounds read low 0.954 | locus YHR200W, strain rpn10, active compounds read low 0.99 | locus YIL066C, strain RNR3, active compounds read low 1.01 | locus YIL073C, strain SPO22, active compounds read low 1.06 | locus YIL125W, strain kgd1, active compounds read low 0.984 | locus YIR030C, strain dcg1, active compounds read low 0.989 | locus YJL092W, strain hpr5, active compounds read low 0.965 | locus YJL095W, strain BCK1 (second series), active compounds read low 0.941 | locus YJL095W, strain BCK1, active compounds read low 0.975 | locus YJL115W, strain asf1, active compounds read low 0.969 | locus YJL129C, strain trk1, active compounds read low 0.907 | locus YJL134W, strain LCB3, active compounds read low 0.994 | locus YJL154C, strain vps35, active compounds read low 0.972 | locus YJL164C, strain tpk1, active compounds read low 0.943 | locus YJL166W, strain qcr8, active compounds read low 0.942 | locus YJL168C, strain set2, active compounds read low 0.991 | locus YJL187C, strain SWE1 (second series), active compounds read low 1 | locus YJL187C, strain SWE1, active compounds read low 0.95
